In PubChem BioAssay (EPA / NIEHS) one finds outcome and AC50 data, which are given here for 36 compounds.

A word on the AC50: it is the concentration giving half of the maximal activity seen.

Values joined by “and” are separate entries in the source; they are usually repeats but may differ in a detail not shown here. Equal values may be shown once. More than one record can exist for a structure, and the calls need not agree. Active and inactive are the calls of the source. The calls were made as follows: active = hit-call score of the fitted dose curve at least 0.9, where 1 is the maximum; inactive = score below 0.9.

The nature of the experiment: ATG_DR4_LXR_CIS: Attagene CIS-FACTORIAL HepG2 Assay for human Liver X Receptor (LXR), DR4 submotif (AID 2282929). As to conditions: HepG2 Attagene DR4 cis-reporter, mRNA transcription; actives raise or lower the signal. The procedure:
ATG_CIS is a cell-based, multiplexed-readout assay that uses HepG2, a human liver cell line, with measurements taken at 24 hours after chemical dosing in a 24-well plate.ATG_DR4_LXR_CIS is one of 52 assay component(s) measured or calculated from the ATG_CIS assay. It is designed to make measurements of mRNA induction, a form of inducible reporter, as detected with fluorescence intensity signals by Reverse transcription polymerase chain reaction (RT-PCR) and Capillary electrophoresis technology.Data from the assay component ATG_DR4_LXR_CIS was analyzed into 1 assay endpoint. This assay endpoint, ATG_DR4_LXR_CIS, was analyzed with bidirectional fitting relative to DMSO as the negative control and baseline of activity. Using a type of inducible reporter, measures of mRNA for gain or loss-of-signal activity can be used to understand the reporter gene at the transcription factor-level as they relate to the gene NR1H2 and NR1H3. Furthermore, this assay endpoint can be referred to as a primary readout, because this assay has produced multiple assay endpoints where this one serves a reporter gene function. To generalize the intended target to other relatable targets, this assay endpoint is annotated to the nuclear receptor intended target family, where the subfamily is non-steroidal.
Human liver HepG2 cells are transiently transfected with multiple reporter transcription units (MRTUs) in 6-well plates using FuGene 6 reagent (Roche; 3 ml FuGene/1 mg DNA). The MRTU constructs are regulated by a cis-regulating element (promoter). […] A major difference between the CIS and TRANS system is that in CIS activities of endogenous TFs are measured, whereas the TRANS assay evaluates changes in activities of exogenous, chimeric NR-Gal4 proteins. […] At the end of 24 hour incubation, total RNA was isolated using TriZol reagent (Invitrogen). The isolated RNA is then reverse-transcribed using oligo(dT) primer and Mo-MLV reverse transcriptase (Invitrogen) with DNAse I (Ambion) treatment for 30 min. The one-tenth of the produced cDNA was amplified by PCR using Taq DNA polymerase (Invitrogen) and two reporter sequence-specific primers. The PCR products were fluorescently labeled by primer extension with 6-arboxyfluorescein (6-FAM) 5'-labeled reporter sequence-specific primer (2 min at 95 C, 20 s at 68 C and 10 min at 72 C) and these products were digested with 5U of HpaI (New England Biolabs) for 2h at 37 C. The fragments were purified using Qiaquick PCR columns (Qiagen), analyzed on an ABI 3130xL genetic analyzer (Applied Biosystems) with peak positions identified by using a set of X-rhodamine (ROX)-labeled MapMarker1000 molecular weight standards (BioVentures). The raw capillary electrophoresis data was processed using Attagraph software (Attagene).
`O=C(O)CCCOc1ccc(Cl)cc1Cl`: the compound was classed as inactive. The same measure, in the same setting: under `O=C(O)COc1ccc(Cl)cc1Cl` stands “inactive”. Turning to `COP(=S)(OC)Oc1ccc(SC)c(C)c1`, the concentration at half-maximal activity (AC50) was 29.2 µM (active).

As to `O=C(O)C(F)(F)C(F)(F)C(F)(F)C(F)(F)C(F)(F)C(F)(F)C(F)(F)F`, the half-maximal activity concentration (AC50) was 11.5 µM (active) and the compound was classed as inactive.

For the compound `CCC(C)(NC(=O)c1cc(Cl)c(C)c(Cl)c1)C(=O)CCl` (stereo not given), the outcome was inactive. The same measure, in the same setting: the entry for `C#CCN1C(=O)COc2cc(F)c(N3C(=O)C4=C(CCCC4)C3=O)cc21` is “inactive”.

As for `C[C@H]1[C@H](c2ccc(Cl)cc2)SC(=O)N1C(=O)NC1CCCCC1`, the AC50 is 81.4 µM (active). `CCOCN(C(=O)CCl)c1c(C)cccc1CC`: the result was inactive. For `CC[C@H](C)[C@H]1O[C@]2(C=C[C@@H]1C)C[C@@H]1C[C@@H](C/C=C(\C)[C@@H](O[C@H]3C[C@H](OC)[C@@H](O[C@H]4C[C@H](OC)[C@@H](O)[C@H](C)O4)[C@H](C)O3)[C@@H](C)/C=C/C=C3\CO[C@@H]4[C@H](O)C(C)=C[C@@H](C(=O)O1)[C@]34O)O2` (tested in a mixture with another compound), the concentration at half-maximal activity (AC50) is 1.75 µM (active). Take `ClC1C(Cl)C(Cl)C(Cl)C(Cl)C1Cl` (stereo not given): the AC50 is 116 µM (active) and 21.7 µM (active); the compound was classed as inactive. Consider `CC(C)N(C(=O)COc1nnc(C(F)(F)F)s1)c1ccc(F)cc1`, for which the compound was classed as inactive. For the compound `O=[N+]([O-])c1c(Cl)c(Cl)c(Cl)c(Cl)c1Cl`, the result was inactive. `O=S1OCC2C(CO1)C1(Cl)C(Cl)=C(Cl)C2(Cl)C1(Cl)Cl` (stereo not given): the result was inactive. For the compound `CCCN(CCOc1c(Cl)cc(Cl)cc1Cl)C(=O)n1ccnc1`, the compound was classed as inactive. `Oc1ccc(Cl)cc1Cc1ccccc1`: the result was inactive; the half-maximal activity concentration (AC50) is 11.2 µM (active) and 14.2 µM (active) and 13.4 µM (active). For the compound `CCC(C)(C)C(=O)OC1=C(c2ccc(Cl)cc2Cl)C(=O)OC12CCCCC2`, the result was inactive. With `Clc1ccccc1-c1nnc(-c2ccccc2Cl)nn1`, the compound was classed as inactive. The same measure, in the same setting: the entry for `COc1nn(CSP(=S)(OC)OC)c(=O)s1` is “inactive”. As for `CCCN(CCC)c1c([N+](=O)[O-])cc(C(F)(F)F)cc1[N+](=O)[O-]`, the AC50 was 24.1 µM (active). In the case of `CC(C)(C)C(O)C(Oc1ccc(Cl)cc1)n1cncn1` (stereo not given), the result was inactive. `CNC(=O)Oc1ccccc1OC(C)C`: the compound was called inactive. Turning to `CCN(CC)C(=O)SCc1ccc(Cl)cc1`, the compound was called inactive. For `CCC(C)Nc1c([N+](=O)[O-])cc(C(C)(C)C)cc1[N+](=O)[O-]` (stereo not given), the AC50 is 36.4 µM (active). On to `N#Cc1c(Cl)c(Cl)c(Cl)c(C#N)c1Cl`, for which the result was inactive.

As to `Oc1cc(Cl)ccc1Oc1ccc(Cl)cc1Cl`, the AC50 is 17.6 µM (active) [middle of 4 runs] and the outcome was inactive.

`O=C(NC(=O)c1c(F)cccc1F)Nc1ccc(OC(F)(F)C(F)OC(F)(F)F)c(Cl)c1` (stereo not given): the outcome was inactive. For `COC(=O)c1ccccc1S(=O)(=O)NC(=O)Nc1nc(C)nc(OC)n1`, the compound was classed as inactive. Still for that read-out and setting: the entry for `COC(=O)c1ccccc1S(=O)(=O)NC(=O)N(C)c1nc(C)nc(OC)n1` is “inactive”; for `COP(=S)(OC)Oc1ccc([N+](=O)[O-])cc1` it is “inactive”. Take `CC(C)(C)C(O)/C(=C\c1ccc(Cl)cc1Cl)n1cncn1` (stereo not given): the compound was classed as inactive. For the compound `COc1cc(OC)nc(NC(=O)NS(=O)(=O)c2cc(NC=O)ccc2C(=O)N(C)C)n1`, the outcome was inactive.

With `[2H]C1([2H])[n+]2ccccc2-c2cccc[n+]2C1([2H])[2H]`, the concentration at half-maximal activity (AC50) was 79.9 µM (active). On to `CCOc1nc(NC)nc(NC(=O)NS(=O)(=O)c2ccccc2C(=O)OC)n1`, for which the result was inactive.

Regarding `CNC(=O)/C=C(\C)OP(=O)(OC)OC`, the result was inactive. On the same count and under the same terms, the entry for `OCCOc1ccccc1` is “inactive”; for `CCS(=O)(=O)c1cccnc1S(=O)(=O)NC(=O)Nc1nc(OC)cc(OC)n1` it is “inactive”.
